# Records with an inconclusive call do not appear. Entries that show only a call come without a potency. Active and inactive are the calls of the source. Calls come from the whole dose curve; as a rule, active = well fitted inhibition curve with a large enough effect; inconclusive = small, poorly fitted or top-dose-only effect; inactive = flat fitted curve, though single readings scatter.
# Test: P-glycoprotein substrates identified in KB-8-5-11 adenocarcinoma cell line, qHTS therapeutic library screen (AID 1346987); note: nearly all actives have a fitted effect of over 65% in size
# Settings: KB-8-5-11 (P-gp overexpressing) viability, CellTiter-Glo, 72 h; series mostly up to 44.5 µM
# Summary of the method: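 In this qHTS, P-gp-rich KB-8-5-11 cells received library compounds across a concentration range. Viability was quantified by luminescence after 72 h at 37 degree C.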
# Potency is the fitted concentration of half-maximal effect.
row,Structure (SMILES),Potency
1,COc1ccc([C@@]2(O)c3c(ccc(CC=C(C)C)c3O)NC(=O)[C@@H]2OC)cc1,inactive
2,C[C@@H]1COCCN1c1cc(C2(S(C)(=O)=O)CC2)nc(-c2cccc3[nH]ccc23)n1,1460 nM (active)
3,COc1ccc([C@H]2CNC(=O)C2)cc1OC1CCCC1,inactive
4,O=C(O)c1cc(I)ccc1NC(=O)[C@H](Cc1ccccc1)NCc1ccccc1,inactive
5,O=C(O)Cc1ccc2oc(-c3ccc(NC(=O)/C=C/c4ccc(Br)cc4)c(F)c3)nc2c1,inactive
6,CC1CCC2(OC1)OC1CC3C4CC=C5CC(O)CC(O[C@@H]6OC[C@@H](O)[C@H](O)[C@H]6O)C5(C)C4CCC3(C)C1(O)C2C (some centres not stated),inactive
7,O=C(OCC1=CC(O)C2C=CO[C@@H](O[C@@H]3O[C@H](CO)[C@@H](O)[C@H](O)[C@H]3O)C12)c1ccccc1 (some centres not stated),inactive
8,N#C[C@@H]1CCCN1C(=O)CNC12CC3CC(CC(O)(C3)C1)C2,inactive
9,CC(O)CO[C@@H]1O[C@H](CO)[C@@H](O)[C@H](O)[C@H]1O (some centres not stated),inactive
10,COc1cc(N2CCC(N3CCN(C)CC3)CC2)ccc1Nc1ncc(Cl)c(-c2c[nH]c3ccccc23)n1,517 nM (active)
11,C[C@H]1O[C@@H](O[C@H]2CC[C@@]3(C)C(CC[C@]4(C)C3CC=C3C5CC(C)(C)CC[C@]5(C(=O)O)CC[C@]34C(=O)O)C2(C)C)[C@H](O)[C@@H](O)[C@@H]1O (some centres not stated),inactive
12,CN1C2CCC1CC(OC(=O)[C@H](CO)c1ccccc1)C2 (some centres not stated),inactive
13,CC1CCCCN1S(=O)(=O)c1ccc(N2CCCC2=O)cc1 (configuration not stated),inactive
14,C[C@@H]1CCC2C(C)(C)[C@H](O)CC[C@]2(C)[C@@]12Cc1c(O)cc3c(c1O2)CN([C@@H](CCC(=O)O)C(=O)O)C3=O (some centres not stated),inactive
15,C=C1C(OC(C)=O)CCC2(C)CC3(OC)OC(=O)C(C)=C3CC12 (configuration not stated),inactive
16,C=C1C[C@@]23CCC4[C@@](C)(CCC[C@@]4(C)C(=O)OC)C2CC[C@@H]1C3 (some centres not stated),inactive
17,C[C@H](C(=O)NC1CCCC1)N(C(=O)Cn1nnc(-c2ccc3c(c2)OCO3)n1)C1CCCCC1,inactive
18,COc1ccc(C2(O)CCC(N3CC[C@@H](NC(=O)CNC(=O)c4cccc(C(F)(F)F)c4)C3)CC2)cn1 (some centres not stated),inactive
19,Cc1ccc(S(=O)(=O)Cc2nc(-c3ccc(C(=O)NCc4cccnc4)cc3)oc2C)cc1,58 nM (active)
20,CC1=CC(=O)[C@H]2C(C)(C)CCC[C@]2(C)[C@@]1(O)CO,inactive
21,CC(C)NCC(C(=O)N1CCN(c2ncnc3c2C(C)CC3O)CC1)c1ccc(Cl)cc1 (configuration not stated),inactive
22,CC(C)c1cc2c(c(O)c1O)[C@@]13CCCC(C)(C)[C@@H]1[C@H](OC3=O)C2=O,inactive
23,CC(=O)N1CCc2ccc(O)c(OC3OC(COC4OCC(O)(CO)C4O)C(O)C(O)C3O)c2C1Cc1ccc(O)cc1 (configuration not stated),inactive
24,C=C1C[C@]23C[C@H]1CC[C@H]2[C@]1(C)CCC[C@@](C)(C(=O)O)[C@H]1[C@@H]3C(=O)O,inactive
25,COc1ccc2cc(C(C)C(=O)Oc3ccc(C(N)=S)cc3)ccc2c1 (configuration not stated),inactive
26,O=C1CSc2ccccc2N1Cc1cccc(C(F)(F)F)c1,inactive
27,CC[C@]12C=CCN3CC[C@@]4(c5cc([C@@]6(C(=O)OC)C[C@H]7C[C@@H](C(C)(F)F)CN(Cc8c6[nH]c6ccccc86)C7)c(OC)cc5N(C)[C@H]4[C@@](O)(C(=O)OC)[C@@H]1OC(C)=O)[C@@H]32,5440 nM (active)

# Reference: PubChem BioAssay (NCATS)
